Assay outcomes deposited in PubChem BioAssay by National Center for Advancing Translational Sciences (NCATS).
NPC1 prom act: qHTS Assay for NPC1 Promoter Activators. Huh7 NPC1 promoter luciferase reporter, 24 h. Potency, µM (series often up to 9.22 µM), inactives show at the highest dose activation, most hits filed as activators. 320,000 tested, 2.4% active; further: % of control where 0% means no effect; nearly all actives have a fitted effect of over 60% in size
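Luciferase expression driven by the NPC1 promoter was measured in stably transfected Huh7 cells after a 24 h compound incubation, using a luciferase reagent and a luminescence read.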
FLuc modulator: qHTS profiling assay for firefly luciferase inhibitor/activator using purifed enzyme and Km concentrations of substrates (counterscreen for miR-21 project) | 360,000 tested, 6.9% active | Luciferin 4-monooxygenase (Photinus pyralis), P08659 | Potency, µM (titrated, usually from 57.5 µM), for inactives: at the highest dose activity change, negative = inhibition, hits mostly inhibitors | purified FLuc, Km substrates, luminescence inhibition | AID 588342, 2011;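 further: plate controls were vehicle for no effect and reference inhibitor for full effect; nearly all actives have a fitted effect of over 55% in size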
Target sequence (P08659 whole entry, looked up): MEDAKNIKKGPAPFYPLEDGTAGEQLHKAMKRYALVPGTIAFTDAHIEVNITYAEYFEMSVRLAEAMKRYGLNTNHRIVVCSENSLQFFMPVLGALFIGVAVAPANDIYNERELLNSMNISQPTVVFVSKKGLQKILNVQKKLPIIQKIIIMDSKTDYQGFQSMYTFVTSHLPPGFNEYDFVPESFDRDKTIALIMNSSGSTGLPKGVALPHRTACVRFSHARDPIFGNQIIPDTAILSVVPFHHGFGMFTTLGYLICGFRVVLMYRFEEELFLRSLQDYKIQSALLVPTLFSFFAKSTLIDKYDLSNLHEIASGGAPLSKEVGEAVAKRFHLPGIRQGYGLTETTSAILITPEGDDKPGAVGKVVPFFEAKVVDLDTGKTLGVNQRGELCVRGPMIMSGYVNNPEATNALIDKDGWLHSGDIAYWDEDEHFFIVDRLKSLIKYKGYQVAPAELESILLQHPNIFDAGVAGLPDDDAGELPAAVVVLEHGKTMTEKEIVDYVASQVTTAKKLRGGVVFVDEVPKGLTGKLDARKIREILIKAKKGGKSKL
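Biochemical qHTS of compounds, final roughly 60 µM downward over six points, against 10 nM purified firefly luciferase using Km concentrations of substrates (10 uM D-luciferin, 10 uM ATP) in Tris acetate pH 7.5 buffer; luminescence output.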
ELG1 genotoxic: qHTS screen for small molecules that induce genotoxicity in human embryonic kidney (HEK293T) cells expressing luciferase-tagged ELG1 | HEK293T ELG1-luciferase reporter, luminescence, 16 h | Potency, µM (top dose mostly 46 µM), without a hit: at the top dose activity change, positive = activation, hits mostly activators | 330,000 tested, 1.3% active; further: % of control where 0% means no effect; nearly all actives have a fitted effect of over 60% in size
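Reporter readout depends on ELG1 protein level, which increases with genetic stress. After 16 hr compound exposure at 37 °C, luciferase activity was quantified using ONE-Glo.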
KinaseGlo FLuc: Counterscreen for Luciferase (Kinase-Glo TM) Inhibition. Potency, µM (titrated, usually from 38.3 µM), for the others: at the highest dose activity change, negative = inhibition, actives largely listed as inhibitors. Luciferin 4-monooxygenase (Photuris pensylvanica), Q27757. 200,000 tested, 0.28% active. Kinase-Glo luciferase, ATP luminescence, 8 min; further: on the % scale 0 is the no-effect control and ±100 the full control effect; nearly all actives have a fitted effect of over 60% in size
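Inhibition of Kinase-Glo luciferase light generation was assessed at 10 uM ATP in pH 7.2 imidazole buffer, with luminescence measured after eight minutes at ambient temperature.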
SMN2 splice up: qHTS Assay for Enhancers of SMN2 Splice Variant Expression; HEK293 SMN2-luciferase splicing reporter, luminescence, 30-36 h; Potency, µM (highest dose often 46.1 µM), inactives show at the highest dose activity change, positive = activation, hits mostly activators; 210,000 tested, 2.8% active; further: % of control where 0% means no effect; nearly all actives have a fitted effect of over 55% in size
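qHTS luciferase splicing reporter: luminescence rises when SMN2 exon 7 is included in transfected HEK293 cells. Compound exposure lasted 30-36 h at 37C, with 4.5 mM final sodium butyrate as control, followed by a ONE-Glo read.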
Rab9 promoter act: qHTS Assay for Rab9 Promoter Activators; 320,000 tested, 2.8% active; Potency, µM (top dose mostly 9.22 µM), without a hit: at the top dose activation, negative = inhibition, most hits filed as activators; Huh7 Rab9 promoter-luciferase reporter, luminescence, 24 h; AID 485297, 2010; further: % of control where 0% means no effect; nearly all actives have a fitted effect of over 60% in size
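Luminescence from Amplite-detected luciferase (10 minutes, ambient) reports Rab9 promoter activation. Before that, stable Rab9-luciferase Huh7 cells (1500/well, reduced-serum OP-MEM I plus 10% FBS) were exposed to compound for 24 hours at 37C.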
Starred values were filed as active, the others as inactive; ? = inconclusive; . = no result given; ! = repeats disagree; [ ] = remark or other dose. This is a sample that favours compounds with a hit; in the whole collection about 7.5% have one here. The call rests on the fitted dose curve; in most records, active means well fitted curve in the direction sought with a large enough effect; inconclusive means small, poorly fitted or top-dose-only effect, or another doubt; inactive means no such curve, though single readings can be large; an effect the other way counts as inactive or inconclusive. Potency means the concentration at half of the fitted maximal effect.

SMILES	NPC1 prom act	FLuc modulator	ELG1 genotoxic	KinaseGlo FLuc	SMN2 splice up	Rab9 promoter act
Cc1ccc(C)n1-n1c(C)nc2sc(-c3ccccc3)cc2c1=O	?	17µM*	?	-1%	-16%	?
CN(CC(=O)NCCc1ccccc1)Cc1ccco1	?	?	21µM*	.	.	26%
Cc1ccc(-n2ncc3c(Nc4ccc(Oc5ccccc5)cc4)ncnc32)cc1	.	-6%	.	.	.	.
Cc1ccc(-c2cc(C(=O)O)c3cc(Br)ccc3n2)s1	?	2.4µM*	6%	.	.	22%
CC(C)c1nnc(NC(=O)c2ccc3ccccc3c2)s1	1µM*	2.1µM*	?	.	.	1µM*
CC(C)CC(=O)n1sc(NC(=O)c2ccccc2)nc1=O	-4%	21µM*	-1%	-9%	-6%	-6%
O=C(Nc1cccc(Cl)c1)Nc1ccccc1C(=O)NCc1ccco1	3%	19µM*	1%	-10%	9%	7%
O=C(CCCCn1c(=O)c2ccccc2n(Cc2cccc(F)c2)c1=O)NCCc1ccccc1	.	-9%	.	.	0%	.
COc1ccc(OC)c(-c2cc(C(=O)N3CCOCC3)no2)c1	0%	-4%	0%	.	.	-4%
COc1cccc(N/C=C/C(=O)c2ccc(Cl)cc2)c1	0.5µM*	0.54µM*	1.2µM*	-27%	4.5µM*	0.5µM*
Cc1ccc(CNCc2ccccc2Cl)s1	.	-5%	.	.	-4%	.
Cc1ccc(C(=O)Nc2cccc(NC(=O)CN3CCCCC3)c2)cc1	12%	19µM*	1%	.	.	9%
NC(=O)COC(=O)c1sc2ccccc2c1Cl	4%	?	1%	-2%	12%	-1%
CCOC(=O)C1(Cc2ccc(OC)cc2)CCN(C(=O)c2cc3ccccc3[nH]2)CC1	2%	15µM*	2%	-2%	19%	2%
Cc1ccc2nc(-c3ccccc3)cc(C(=O)Nc3cccnc3)c2c1	0%	.	-3%	.	.	-2%
C/C(=N\NC(=O)Cc1ccccc1)c1cccs1	1%	0%	0%	-7%	3%	-2%
O=C(COc1ccc(Cl)cc1Br)Nc1cccc(S(=O)(=O)N2CCCC2)c1	9%	2.7µM*	-6%	.	.	-1%
COc1cc(NC(=O)c2ccc3oc(=O)c(S(=O)(=O)c4ccccc4)cc3c2)cc(OC)c1	.	6%	.	.	0%	.
C=CCn1c(-c2ccc(N)cc2)nc2ccccc21	14%	11µM*	18µM*	15%	?	?
O=C(Nc1ccccc1C(=O)O)c1cncc(Br)c1	12%	?	0%	-3%	6%	12%
Brc1ccc(-c2csc(NNC3=NCCCCC3)n2)cc1	6%	19µM*	-3%	.	.	-6%
CC1C/C(=N/Nc2nc3ccccc3[nH]2)CC(C)(C)C1 (stereo not drawn)	-3%	?	1%	1%	5%	1%
COC(=O)c1ccc(NC(=O)CSc2nc(C)cc(C)c2C(=O)Nc2ccccc2)cc1	.	-10%	.	.	.	.
Cc1ccc(C(=O)NCCC(=O)N2CCOCC2)cc1	1.6µM*	11µM*	13µM*	.	.	2.5µM*
Cc1ccc(C(=O)COc2ncnc3cc(Cl)ccc23)cc1	27%	?	9%	.	.	26%
SMILES	NPC1 prom act	FLuc modulator	ELG1 genotoxic	KinaseGlo FLuc	SMN2 splice up	Rab9 promoter act
CCc1nnc(NC(=O)c2ccc(Cl)nc2)s1	26%	13µM*	?	-5%	26%	?
CC(C)(C)NC(=O)CSc1nnc(NC(=O)c2ccccc2Cl)s1	10%	17µM*	7%	-7%	15%	11%
COc1ccc(C(=O)NC(=S)NNC(=O)c2ccccc2O)cc1	2%	21µM*	15%	.	.	0%
COc1cccc(CNC(=O)c2c3c(nc4ccccc24)C(=O)N(C2CCCCC2)C3)c1	.	3%	.	.	.	.
CC1CCN(C(=O)c2cc3c(ccc4ccccc43)o2)CC1	0.45µM*	0.76µM*	1µM*	.	.	0.28µM*
Cc1nc(N2CCCCC2)c2sc(=S)n(C)c2n1	-1%	1%	21µM*	3%	-116%	-11%
COC(=O)C1(C(=O)OC)C/C=C\Cc2ccccc2[C@@H]1C[N+](=O)[O-]	.	.	.	0%	-6%	.
CCOC(=O)C1(Cc2ccccc2)CCCN(C2CCN(C(C)=O)CC2)C1 (stereo not drawn)	-1%	1%	-1%	.	.	-2%
Cc1[nH]c2ccccc2c1C(=O)C(=O)Nc1ccc2c(c1)OCCO2	?	15µM*	17%	.	.	?
Cc1cc(C)c2c(CC(=O)Nc3cc(C(F)(F)F)ccc3Cl)coc2c1	.	-3%	.	.	0%	.
COc1ccccc1NC(=O)c1cc2cc(Br)ccc2cc1O	1%	17µM*	-10%	.	.	-5%
Cc1ccc2c(c1)-c1c(c(C(=O)NCCc3ccccc3)nn1C)CS2	.	-10%	.	.	.	.
Cc1ccc(CNC(=O)Cn2c3ncccc3c(=O)n2-c2ccccc2)cc1	.	-7%	.	.	.	.
COc1ccccc1OCc1cc(C(=O)N(C)CCC2CCCCO2)no1 (stereo not drawn)	2.5µM*	12µM*	10µM*	.	.	1.6µM*
O=C1NN(c2ccccc2)C(=O)/C1=C/c1ccc(-c2ccc(C(=O)O)cc2)o1	11%	21µM*	-2%	.	.	15%
O=C(Nc1nc(-c2cccs2)c(C(=O)C(F)(F)F)s1)c1ccco1	-1%	?	-10%	3%	-5%	-13%
Cc1ccccc1Cn1cc(NC(=O)c2cc(-c3ccc(Cl)cc3)on2)cn1	.	6%	.	.	-3%	.
O=C(Nc1ccc2c(c1)OCCO2)c1ccc(Cl)cc1Cl	0.45µM*	1.2µM*	?	.	.	0.28µM*
O=C(Cc1nnc(NC(=O)Nc2ccccc2)s1)Nc1ccccc1	0%	-1%	7%	.	.	0%
Cc1cc(N)n(-c2ccc(C)c(C)c2)n1	22%	?	?	.	.	29%
COc1ccc(/C=C2/SC(=S)N(CCC(=O)N3CCN(C)CC3)C2=O)cc1	-5%	?	-9%	.	.	4%
Cc1ccc(S(=O)(=O)c2cn(Cc3ccccc3Cl)c3ccc(F)cc3c2=O)cc1	.	2%	.	.	1%	.
Cc1ccc(-c2nc(N/N=C/c3cccnc3)c3ccccc3n2)cc1	?	0.12µM*	?	7.9µM*	?	3.5µM*
